HT1080 IDH1KD tx – qHTS for induction of synthetic lethality in tumor cells producing 2HG: qHTS for the HT-1080-IDH1KD cell line; AID 686971, 2013; HT-1080 IDH1 knockdown viability, ATP luminescence, 48 h; Potency, µM (highest dose often 46.1 µM), inactives show top-dose activity, negative = toxicity, usual class: cytotoxic; actives 2% (n = 360,000);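 note: 0% = DMSO wells and -100% = cell-free medium wells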
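Viability of IDH1-knockdown HT-1080 fibrosarcoma cells was assessed by CellTiter-Glo after 48 h at 37 °C with titrated compound; concentration-effect curves were classified by fit quality and response size.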
SW480 rerep – A quantitative high throughput screen for small molecules that induce DNA re-replication in SW480 colon adenocarcinoma cells; SW480 DNA re-replication, Hoechst DNA content imaging, 48 h; Potency, µM (doses to about 46.1 µM), inactives show top-dose re-replication activation, actives largely listed as activators; actives 1.8% (n = 340,000); note: % of control where 0% means no effect; nearly all actives have a fitted effect of over 55% in size
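Image-based DNA-content assay: after two days of treatment, nuclei were labelled with the DNA dye Hoechst and imaged, and hits were compounds raising the count of nuclei showing high fluorescence intensity.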
KB-V1 MDR tox – qHTS assay for MDR1-selective chemotherapeutics: Primary screen using the drug-selected MDR subline cells KB-V1; actives 3.4% (n = 400,000); KB-V1 MDR cells viability, CellTiter-Glo, 72 h; Potency, µM (series often up to 46.1 µM), most hits filed as cytotoxic; note: % is set by controls: 0 for no effect and ±100 for the full control effect; nearly all actives have a fitted effect of over 60% in size
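Following 72 h at 37 degrees C with compound, KB-V1 cell viability was read by CellTiter-Glo luminescence, medium being phenol-red-free DMEM plus 10% FBS; concentration-response parameters came from normalized, curve-fitted qHTS data.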
KB-3-1 tox – qHTS assay for MDR1-selective chemotherapeutics: Primary screen using the parental adenocarcinoma cell KB-3-1; KB-3-1 viability, CellTiter-Glo ATP luminescence, 72 h; Potency, µM (highest dose often 46.1 µM), hits mostly cytotoxic; actives 1.4% (n = 400,000); AID 1347075, 2019; note: % is set by controls: 0 for no effect and ±100 for the full control effect; nearly all actives have a fitted effect of over 60% in size
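Parental KB-3-1 adenocarcinoma cells in phenol-red-free DMEM with 10% FBS were pin-treated with compounds at several concentrations, incubated 72 h at 37 °C, and viability read by CellTiter-Glo luminescence; concentration-effect curves were fitted after normalization.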
MCF10A rerep – A quantitative high throughput screen for small molecules that induce DNA re-replication in MCF 10a normal breast cells. MCF 10A DNA re-replication, Hoechst nuclear intensity, 48 h. Potency, µM (top dose mostly 46.1 µM), inactives show top-dose activity, positive = re-replication, actives largely listed as activators. actives 2.9% (n = 350,000). AID 624296, 2012; note: % of control where 0% means no effect; nearly all actives have a fitted effect of over 50% in size
HT1080-NT tox – qHTS for induction of synthetic lethality in tumor cells producing 2HG: qHTS for the HT-1080-NT fibrosarcoma cell line. AID 686970, 2013. HT-1080-NT fibrosarcoma viability, CellTiter-Glo ATP luminescence, 48 h. actives 1.6% (n = 360,000). Potency, µM (series often up to 46.1 µM), for the others: at the highest dose activity, negative = less viability, actives largely listed as cytotoxic;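 note: NT is the 2HG producing partner of a matched IDH1 knockdown line; 0% = DMSO-treated cells and -100% = media-only wells without cells; nearly all actives have a fitted effect of over 55% in size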
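Toxicity toward the 2HG-producing NT line was scored as %Activity, normalised to DMSO and no-cell wells, from CellTiter-Glo luminescence after 48 hours' treatment.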
* marks the source's active call; other numbers are inactive results; i = inactive; u = inconclusive; x = no result shown. The list is not random: actives were taken first. Their share in the collection is about 7.9%. Calls come from the whole dose curve; as a rule, active = well fitted curve in the direction sought with a large enough effect; inconclusive = small, poorly fitted or top-dose-only effect, or another doubt; inactive = no such curve, though single readings can be large; an effect the other way counts as inactive or inconclusive. Potency is the fitted concentration of half-maximal effect.

SMILES | HT1080 IDH1KD tx | SW480 rerep | KB-V1 MDR tox | KB-3-1 tox | MCF10A rerep | HT1080-NT tox
O=C(O)COc1ccccc1/C=C1\SC(=Nc2ccc(F)cc2)N(c2ccc(F)cc2)C1=O | -21% | u | u | i | 6.5µM* | -22%
COC(=O)c1ccc(C2NC(=S)N(c3ccccc3)C(C)=C2C(=O)Nc2ccccc2OC)cc1 (configuration not stated) | 2% | 17% | i | i | 10% | -3%
CCCCNC(=O)c1cc2n(n1)C(C(F)(F)F)CC(c1ccccc1)N2 (configuration not stated) | 6% | -10% | i | i | u | -2%
CCCSc1nc2c(c(=O)[nH]1)C(c1ccc(O)c(OCC)c1)CC(=O)N2 (configuration not stated) | x | x | i | i | x | x
O=C1NC2(CCCCC2)OC12CCCCC2 | 4% | 1% | i | i | -4% | 12%
COc1ccc(NC(=O)CN(Cc2ccccc2)Cc2ccccc2)cc1S(N)(=O)=O | -2% | -100% | 21µM* | i | -5% | 1%
CN(C)S(=O)(=O)c1cccc(NC(=O)COc2ccccc2C(=O)NCc2ccccc2)c1 | 0% | 4% | 10µM* | u | -4% | -5%
Cc1ccc(Nc2cc(C(=O)NCCCN3CCOCC3)c3ccccc3n2)cc1C | u | u | i | i | 10µM* | 23µM*
CC1(C(=O)NS(=O)(=O)c2cccs2)CCN1C(=O)CC1CC1 (configuration not stated) | 21% | x | i | i | x | 2%
O=C(N/N=C/c1ccccc1O)C1CC(=O)N(c2ccc(Cl)cc2)C1 (configuration not stated) | 3.3µM* | 5.8µM* | i | u | u | u
COc1cc(OC)c2c(-c3cccc(-c4ccc(F)c(Cl)c4)c3)cc(=O)oc2c1 | 16µM* | u | u | u | 4.6µM* | u
CCCS(=O)(=O)NC(=O)C1(C)CCCN(C(=O)CSc2ccccc2)C1 (configuration not stated) | 2% | x | i | i | x | u
O=C(NCc1ccco1)c1cc2sccc2n1Cc1ccccc1 | u | 15% | 16µM* | i | -4% | u
CN1CCN(C(=O)c2cccc(-c3cnc4cnc(-c5ccccc5Oc5ccccc5)cn34)c2)CC1 | 23µM* | x | 7.3µM* | u | x | u
CCOc1ccc(NC(=O)N2CCC(N3CCCCC3)CC2)cc1 | x | x | i | i | x | x
CCc1ccc(NC(=O)CSC2=Nc3ccccc3C3=NC(CC(=O)NCc4ccc5c(c4)OCO5)C(=O)N23)cc1 (configuration not stated) | x | x | i | i | x | x
COc1cccc(OC)c1NC(=O)Cc1nn(C)c(=O)c2ccccc12 | 0% | -27% | i | i | 5% | 1%
CC(=O)Nc1cc(C(=O)N2CCc3ccccc3C2)ccc1Sc1ccc(C)cc1 | -15% | 2% | u | i | 21µM* | -3%
CCC(=O)Nc1c(C#N)c2nc3ccccc3nc2n1C1CCCCC1 | 4% | u | i | i | u | 0%
O=[N+]([O-])c1cc(/C=N/O)ccc1SCc1ccccc1Cl | u | u | 21µM* | i | u | u
COc1ccc(C2c3ccc(O)cc3Oc3ncn(Cc4ccco4)c(=N)c32)cc1 (configuration not stated) | -2% | 1% | i | u | u | -6%
Cc1ccc(S(=O)(=O)N2CCOC2CNC(=O)C(=O)NCCCN2CCOCC2)cc1 (configuration not stated) | -2% | -13% | i | i | -8% | 1%

Screening data deposited in PubChem by National Center for Advancing Translational Sciences (NCATS).
